NOMO-1 viab: STK33 inhibitor candidate reducing NOMO-1 cell viability; NOMO-1 AML viability, CellTiter-Glo luminescence, 72 h; inhibition, % (concentration not given with the values); 37,000 compounds, 7.5% hits; AID 2330; in the data active = inhibition above about 80%
PD-1 reverse act: reversal of PD-1 mediated T-cell inhibition; primary human CD4 T cells, PD-L1 beads, CellTiter-Glo 96 h; activation, % (concentration not given with the values); 29,000 tested, under 10 active; call rule not given here;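 also: 0% = median vehicle wells and 100% = positive control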
STK33 kin inh: inhibitors of human STK33 kinase | ADP-Glo luminescence, MBP substrate | inhibition, % at 12.5 µM | 27,000 compounds, 0.44% hits; in the data active = inhibition above about 20%
Target sequence (Q9BYT3 whole entry, looked up): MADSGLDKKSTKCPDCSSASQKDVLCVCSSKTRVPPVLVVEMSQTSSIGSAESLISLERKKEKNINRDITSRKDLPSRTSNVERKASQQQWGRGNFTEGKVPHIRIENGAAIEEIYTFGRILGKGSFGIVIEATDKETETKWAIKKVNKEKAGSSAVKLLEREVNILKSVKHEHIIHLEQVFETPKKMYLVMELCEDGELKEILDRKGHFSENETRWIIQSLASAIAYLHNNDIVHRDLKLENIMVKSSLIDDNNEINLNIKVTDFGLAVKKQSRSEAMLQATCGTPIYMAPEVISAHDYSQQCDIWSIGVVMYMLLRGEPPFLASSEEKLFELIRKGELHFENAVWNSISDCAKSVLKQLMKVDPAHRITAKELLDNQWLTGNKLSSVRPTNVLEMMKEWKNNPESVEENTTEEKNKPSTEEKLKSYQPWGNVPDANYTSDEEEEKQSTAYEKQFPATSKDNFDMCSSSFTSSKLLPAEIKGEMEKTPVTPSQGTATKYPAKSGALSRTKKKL
Active calls of the source: *; ? = inconclusive; nt = no result shown. The full list was thinned out, with hits kept by preference.

SMILES | NOMO-1 viab | PD-1 reverse act | STK33 kin inh
C[C@@H]1CCCCO[C@@H](CN(C)Cc2ccc(C(F)(F)F)cc2)[C@@H](C)CN([C@H](C)CO)C(=O)c2cc(NS(=O)(=O)c3cccs3)ccc2O1 | 110* | -13 | 4
Cn1c(SCCC(=O)O)nnc1-c1ccncc1 | 6 | 1 | 3
C[C@H](CO)N1C[C@H](C)[C@H](CN(C)Cc2ccc(C(F)(F)F)cc2)Oc2ccc(NS(=O)(=O)c3ccc(F)cc3)cc2CC1=O | 103* | nt | 2
COc1ccc(C#Cc2ccc3c(c2)[C@]2(C(=O)N3)[C@H](C(=O)N3CCCCCCC3)[C@H]3C(=O)O[C@H](c4ccccc4)[C@H](c4ccccc4)N3[C@@H]2c2ccccc2OCCO)cc1 | nt | nt | 30*
CC1(C)Cc2c(sc3ncn4nc(-c5ccccc5)nc4c23)C(C)(C)N1 | 117* | -2 | nt
COc1ccc(OC)c(NC(=O)C2=C(C)NC(=S)NC2c2ccc(OC)cc2OC)c1 (centres undefined) | 38 | -8 | 5
CC1=CC(C)(C)N(S(=O)(=O)c2ccc(C)cc2)c2ccccc21 | 111* | -9 | nt
C[C@@H]1CN([C@H](C)CO)C(=O)c2cc(NC(=O)C3CCCCC3)ccc2O[C@@H]1CN(C)Cc1ccc(C(=O)Nc2ccccc2N)cc1 | ? | -1 | nt
C[C@H]1CN([C@@H](C)CO)C(=O)Cc2cc(NC(=O)CCCCCC(=O)Nc3ccccc3N)ccc2O[C@@H]1CN(C)Cc1ccc2c(c1)OCO2 | 34 | -2 | nt
C[C@@H]1CN([C@@H](C)CO)C(=O)c2cccc(NC(=O)C3CC3)c2O[C@@H]1CN(C)Cc1ccc(C(=O)Nc2ccccc2N)cc1 | 128* | -4 | nt
COc1ccc(-c2nnc(SCc3ccc([N+](=O)[O-])c(OC)c3)n2-c2ccccc2)cc1 | 41 | -1 | -3
CC(C)(C)OC(=O)N1CCN(Cc2ccccc2)CC1 | -7 | 0 | nt
Cc1ccc(S(=O)(=O)Nc2ccc3c(c2)C(=O)N([C@H](C)CO)C[C@H](C)[C@@H](CN(C)Cc2ccc(C(=O)Nc4ccccc4N)cc2)O3)cc1 | 27 | -1 | nt
C[C@H]1O[C@@H](O[C@H]2[C@@H](O)C[C@H](O[C@H]3[C@@H](O)C[C@H](O[C@H]4CC[C@@]5(C)[C@H](CC[C@@H]6[C@@H]5C[C@@H](O)[C@]5(C)[C@@H](C7=CC(=O)OC7)CC[C@]65O)C4)O[C@@H]3C)O[C@@H]2C)C[C@H](O)[C@@H]1O | 120* | nt | 3
Cc1ccc(-n2c(Cn3ncc4ccccc4c3=O)n[nH]c2=S)cc1 | -3 | nt | 3
C[C@H](CO)N1C[C@H](C)[C@H](CN(C)Cc2ccc(C(F)(F)F)cc2)Oc2ccc(NC(=O)Cc3cn(C)c4ccccc34)cc2C1=O | 22 | -3 | 1
Cc1cc(N(CC(=O)Nc2ccc(Cl)c(Cl)c2)S(C)(=O)=O)ccc1Br | 30 | -6 | -3
c1ccc2oc(CCCc3nc4ccccc4o3)nc2c1 | -13 | 0 | nt
O=c1oc(-c2cccc(Cl)c2)nc2c1cnn2-c1ccccc1 | 115* | -1 | nt
C[C@H]1CN([C@@H](C)CO)C(=O)c2cccc(NC(=O)c3ccc(-c4nccs4)cc3)c2O[C@H]1CN(C)Cc1ccncc1 | 12 | nt | nt
C[C@H]1CN([C@@H](C)CO)C(=O)c2cc(NC(=O)Cc3cn(C)c4ccccc34)ccc2O[C@H]1CN(C)Cc1ccncc1 | 73 | -1 | nt
Cn1ncc(Br)c1-c1nc2ccccc2[nH]1 | 4 | -1 | nt
COc1c(O)cc2oc(-c3ccc(O[C@@H]4O[C@H](CO)[C@@H](O)[C@H](O)[C@H]4O)cc3)cc(=O)c2c1O | 78 | 0 | 51*
CCOC(=O)c1nnn2c1nc(N(CC)CC)c1ccccc12 | 8 | 0 | nt
COc1ccc(S(=O)(=O)N(C)C[C@H]2Oc3c(NC(=O)CCCCCC(=O)Nc4ccccc4N)cccc3C(=O)N([C@H](C)CO)C[C@@H]2C)cc1 | 45 | -2 | nt
SMILES | NOMO-1 viab | PD-1 reverse act | STK33 kin inh
COc1cc(OC)c(C2=NOC(C(=O)Nc3sc4c(c3C#N)CCCC4)C2)cc1Cl (centres undefined) | -10 | 1 | -1
C[C@H]1CN([C@@H](C)CO)C(=O)Cc2cc(NC(=O)Nc3ccccc3)ccc2O[C@H]1CN(C)S(=O)(=O)c1ccc(Cl)cc1 | 113* | -1 | 0
COc1ccc(OCC(=O)Nc2cc(Cl)ccc2N2CCOCC2)cc1 | 57 | -5 | 2
NC(=O)CSc1nc2ccccc2[nH]1 | 16 | nt | 2
CCn1c(SCC(=O)Nc2ccc(I)cc2)nnc1-c1ccccc1F | 29 | nt | 0
C[C@H](CO)N1C[C@H](C)[C@H](CN(C)Cc2ccc(C(=O)Nc3ccccc3N)cc2)Oc2ccc(NS(=O)(=O)c3ccc(F)cc3)cc2C1=O | 109* | -2 | nt
C[C@@H]1CN([C@H](C)CO)C(=O)c2cc(NS(=O)(=O)c3ccc(F)cc3)ccc2O[C@H]1CN(C)Cc1ccc(C(=O)Nc2ccccc2N)cc1 | 58 | -2 | nt
C[C@@H]1CN([C@@H](C)CO)C(=O)c2cc(NC(=O)Nc3ccccc3)ccc2O[C@H]1CN(C)Cc1ccc(-c2ccccc2)cc1 | 112* | -2 | 2
O=C(CSc1ncccn1)Nc1ccc(Cl)cc1 | 19 | -6 | 4
Cc1ccc(-c2nnc(SCC(=O)Nc3cccc([N+](=O)[O-])c3)n2-c2ccccc2)cc1Cl | 20 | 1 | -5
Cc1ncc2ccccc2c1C#N | 3 | 4 | 3
C=CCNC(=O)c1c(NC(=O)C2COc3ccccc3O2)sc2c1CCCC2 (centres undefined) | 74 | -6 | -2
CC1CCCC(C)N1C(=S)NCCCN1CCOCC1 (centres undefined) | 110* | 0 | nt
COC(=O)[C@H](Cc1ccc(O)cc1)NC(=O)c1cccc(Cl)c1 | 110* | -23 | -2

From PubChem BioAssay
